Results published in PubChem BioAssay (Tox21).
Inconclusive results are not listed. Calls of active or inactive are those of the source. Unless noted, calls follow the shape of the dose curve; as a rule, active = well fitted curve in the direction sought with a large enough effect in the repeat runs; inconclusive = weak or mixed curves; inactive = no such curve, though single readings can be large; an effect the other way counts as inactive or inconclusive.

Assays:
[1] = qHTS assay to identify small molecule agonists of the NFkB signaling pathway - cell viability counter screen (AID 1159515; calls by dose curve; also: series mostly up to about 61 µM; % is scaled to controls: 0 for no effect and ±100 for the full control effect; nearly all actives have a fitted effect of over 55% in size)
Method in brief: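 Counter screen run alongside the NFkB-bla agonist assay: ME-180 reporter cells exposed to compounds for 5 hr, then lysed with CellTiter-Glo in the same wells. Luminescence, read after 30 min, reflects viable cells.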

[2] = qHTS assay to identify small molecule agonists of the endoplasmic reticulum stress response signaling pathway (AID 1159516; active = well fitted activation curve with a large enough effect in the signal ratio in the repeat runs, not every such curve was filed as active; the % refers to the signal ratio; also: potency is read from the fitted curve at half-maximal effect)
Method in brief: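 For this screen, HeLa cells stably carrying beta-lactamase under the ER stress response element received test compounds, positive controls or DMSO for 5 hr at 37 C; B/G FRET substrate was then added and dual-wavelength emission recorded.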

[3] = qHTS assay to identify small molecule agonists of the endoplasmic reticulum stress response signaling pathway - cell viability counter screen (AID 1159517; calls by dose curve; also: series mostly up to about 61 µM; % is scaled to controls: 0 for no effect and ±100 for the full control effect; nearly all actives have a fitted effect of over 50% in size)
Method in brief: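 Steps: seed 1,500 ESRE-bla HeLa cells per well; incubate overnight at 37 C, 5% CO2; add compounds in DMSO for 5 hr; run FRET substrate 2 hr RT; add CellTiter-Glo, wait 30 min, read luminescence.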

[4] = qHTS assay to identify small molecule antagonists of the retinoid-related orphan receptor gamma (ROR-gamma) signaling pathway - cell viability counter screen (AID 1159520); also: nearly all actives have a fitted effect of over 50% in size; also: potency is read from the fitted curve at half-maximal effect
Method in brief: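 Tet-on ROR gamma CHO cells were given compounds for 2 hr, then doxycycline hyclate at 1 uM final, and incubated 16 hr at 37 C. Viability was measured as ATP content by CellTiter-Glo luminescence.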

[5] = qHTS assay to identify small molecule antagonists of the retinoic acid receptor (RAR) signaling pathway (AID 1159552; also: nearly all actives have a fitted effect of over 50% in size; also: potency is read from the fitted curve at half-maximal effect)
Method in brief: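 Cells of the C3RL4 line were seeded, incubated overnight, then dosed with compounds in DMSO followed immediately by retinol (1 uM final). Six hours later luciferase detection reagent went in; signal was measured after 30 min at RT.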

[6] = qHTS assay to identify small molecule antagonists of the estrogen related receptor (ERR) signaling pathway from Tox21 library - cell viability counter screen (AID 1224834); also: nearly all actives have a fitted effect of over 30% in size; also: potency is read from the fitted curve at half-maximal effect
Method in brief: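 Seeded ERR cells were rested 6 h at 37 C/5% CO2 before compounds, positive and negative controls or DMSO were added. Incubation continued for 17.5 h, and viability was then quantified by CellTiter-Fluor fluorescence.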

[7] = qHTS assay to identify small molecule antagonists of the vitamin D receptor (VDR) signaling pathway - cell viability counter screen (AID 743225); also: % is scaled to controls: 0 for no effect and ±100 for the full control effect; nearly all actives have a fitted effect of over 50% in size
Method in brief: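 Read-out: CellTiter-Glo luminescence measured 30 min after reagent addition at room temperature. Cells were VDR-bla HEK 293T exposed 16 h at 37C, 5% CO2, to compound with 3 nM final calcitriol agonist.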

[8] = target: Nuclear receptor ROR-gamma (Homo sapiens) (UniProt P51449); assay: qHTS assay to identify small molecule antagonists of the retinoid-related orphan receptor gamma (ROR-gamma) signaling pathway (AID 1159521; also: nearly all actives have a fitted effect of over 50% in size; also: potency is read from the fitted curve at half-maximal effect)
Method in brief: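 CHO Tet-on RORγ, RORE-luc reporter. Cpd 2 h pre-incubation, then dox hyclate 1 uM final, 16 h, 37 C/5% CO2. ONE-Glo luminescence; decrease = antagonist.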

[9] = qHTS assay to identify small molecule agonists of the AP-1 signaling pathway - cell viability counter screen (AID 1159525; calls by dose curve; also: nearly all actives have a fitted effect of over 55% in size)
Method in brief: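 Same-well cytotoxicity counter screen of the Tox21 10K library in ME-180 cells. The readout is ATP-dependent luminescence after 5 h compound treatment. Data are normalised to DMSO and tetra n-octyl ammonium bromide controls.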

[10] = qHTS assay to identify small molecule agonists of the AP-1 signaling pathway (AID 1159526; calls by dose curve; also: % is scaled to controls: 0 for no effect and ±100 for the full control effect)
[11] = target: Retinoic acid receptor RXR-alpha (Homo sapiens) (UniProt P19793); assay: qHTS assay to identify small molecule agonists of the RXR signaling pathway (AID 1159527; calls by dose curve; also: % is scaled to controls: 0 for no effect and ±100 for the full control effect; nearly all actives have a fitted effect of over 35% in size)
Sequence of Retinoic acid receptor RXR-alpha (Homo sapiens) (P19793 whole entry, looked up): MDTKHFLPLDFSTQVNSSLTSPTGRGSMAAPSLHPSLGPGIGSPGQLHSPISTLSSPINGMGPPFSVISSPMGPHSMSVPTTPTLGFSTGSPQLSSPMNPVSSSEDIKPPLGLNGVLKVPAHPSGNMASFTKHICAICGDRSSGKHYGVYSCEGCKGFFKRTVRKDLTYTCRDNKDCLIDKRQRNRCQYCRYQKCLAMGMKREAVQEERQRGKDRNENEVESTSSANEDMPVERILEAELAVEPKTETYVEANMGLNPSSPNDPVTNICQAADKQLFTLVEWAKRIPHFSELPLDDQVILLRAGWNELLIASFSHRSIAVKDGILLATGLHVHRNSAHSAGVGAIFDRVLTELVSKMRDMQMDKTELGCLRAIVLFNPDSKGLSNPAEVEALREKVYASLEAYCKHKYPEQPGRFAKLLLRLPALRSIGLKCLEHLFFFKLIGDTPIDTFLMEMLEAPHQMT
Method in brief: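 Read-out: beta-lactamase FRET ratio (405 nm excitation, 460 and 530 nm emission) after 2 hr substrate loading at room temperature. Cells were RXR-alpha-UAS-bla HEK 293T treated with compounds for 16 hr in 2% charcoal-stripped FBS medium.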

[12] = qHTS assay to identify small molecule agonists of the retinoic acid receptor (RAR) signaling pathway (AID 1159553); also: potency is read from the fitted curve at half-maximal effect
Method in brief: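 6 hr compound exposure (DMSO vehicle) of overnight-plated C3RL4 RARE-luc cells at 37 C; luminescence quantified after 30 min RT with luciferase reagent.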

[13] = qHTS assay to identify small molecule agonists of the RXR signaling pathway - cell viability counter screen (AID 1159529); also: nearly all actives have a fitted effect of over 50% in size; also: potency is read from the fitted curve at half-maximal effect
Method in brief: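 HEK 293T RXRa-bla cells, 2% CS-FBS; 5 h settle; cpd 16 h 37 C, 5% CO2; CellTiter-Glo 30 min RT, luminescence. Tetraoctyl ammonium bromide as positive control.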

[14] = qHTS assay to identify small molecule antagonists of the estrogen related receptor (ERR) signaling pathway - cell viability counter screen (AID 1224818);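 also: series mostly up to about 46 µM; viability measured after 17.5 h of compound exposure; % is scaled to controls: 0 for no effect and ±100 for the full control effect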
Method in brief: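 Compounds dissolved in DMSO were applied to ERR cells seeded at 2,000 per well 6 h earlier. Cell viability followed 17.5 h later via 30-min CellTiter-Fluor fluorescence.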

[15] = qHTS assay to identify small molecule antagonists of the retinoid acid receptor (RAR) signaling pathway - cell viability counter screen (AID 1159551); also: nearly all actives have a fitted effect of over 35% in size; also: potency is read from the fitted curve at half-maximal effect
Method in brief: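 Measured by luminescent ATP detection, viability reflects C3RL4 cells treated 6 h at 37 C with test chemicals in the presence of 1 uM (final) retinol.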

[16] = qHTS assay to identify small molecule antagonists of the estrogen related receptor (ERR) signaling pathway (AID 1224819)
Method in brief: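 Compounds dissolved in DMSO were pin-transferred onto ERR cells that had been plated 6 h earlier, and cells were then incubated 18 h at 37 C; signal was luciferase luminescence via One-Glo.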

[17] = qHTS assay to identify small molecule agonists of the estrogen related receptor (ERR) signaling pathway (AID 1224820); also: % is scaled to controls: 0 for no effect and ±100 for the full control effect
Method in brief: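 Following a 6 h settling period, 2,000 ERR cells per well receive DMSO-dissolved compounds by pin tool and incubate 18 h at 37 C; agonist activity is scored from One-Glo luminescence read 30 min post-addition.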

[18] = test system: estrogen-related receptor alpha (ERRalpha) with PGC-1alpha coactivator, human; assay: qHTS assay to identify small molecule antagonists of the estrogen related receptor signaling pathway with the pleiotropic PPARgamma coactivator (PGC) (AID 1224821; calls by dose curve)
Method in brief: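 Screening used NTP's PGC/ERR cells, dosed via pin tool with compound in DMSO alongside positive and negative controls. After 18 h at 37 C, One-Glo reagent sat 30 min at room temperature before luminescence detection.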

[19] = qHTS assay to identify small molecule agonists of the estrogen related receptor signaling pathway with the pleiotropic PPARgamma coactivator (PGC) (AID 1224823); also: % is scaled to controls: 0 for no effect and ±100 for the full control effect
Method in brief: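 In this quantitative high-throughput screen, an 18 h, 37 C treatment of PGC/ERR cells with compounds in DMSO preceded a One-Glo luminescence read taken after 30 min at room temperature.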

C=CC(=O)OCCOCCOC(=O)C=C
inactive: Potency [1] | Potency [2] | Potency [3]
active: Potency [4] 13.7 µM | Potency [5] 48.8 µM | Potency [6] 38.7 µM

O=C(Nc1ccccc1)c1ccccc1O
active: Potency [12] 8.63 µM
inactive: Potency [7] | Potency [1] | Potency [2] | Potency [3] | Potency [8] | Potency [9] | Potency [10] | Potency [11] | Potency [5]

Clc1ccc(Cn2c(CN3CCCC3)nc3ccccc32)cc1
inactive: Potency [1] | Potency [2] | Potency [3] | Potency [4] | Potency [9] | Potency [13] | Potency [12] | outcome [14]

CN(C)CCCN1c2ccccc2Sc2ccccc21
inactive: Potency [1] | Potency [2] | Potency [3] | Potency [4] | Potency [9] | Potency [15] | Potency [12] | outcome [14] | Potency [16] | outcome [17] | Potency [18] | outcome [19]

Cc1ccc(C(=O)Oc2ccc(C(O)CNC(C)(C)C)cc2OC(=O)c2ccc(C)cc2)cc1 (centres undefined)
inactive: Potency [1] | Potency [2] | Potency [3] | Potency [9] | Potency [6]
active: Potency [4] 26.6 µM | Potency [13] 19 µM

C/C=C/C(=O)CC
inactive: viability change, negative = cytotoxic [7] 1.57% [at 15.1 µM] | activity, negative = cytotoxic [1] 18.8% [at 15.1 µM] | activation [2] 0.579% [at 15.1 µM] | activity change, negative = cytotoxicity [3] 28.8% [at 15.1 µM] | activity, negative = cytotoxicity [4] 4.4% [at 19 µM] | viability change, negative = cytotoxic [9] -12.1% [at 15.8 µM] | activity change, negative = cytotoxicity [15] -1.29% [at 19 µM] | activity, negative = inhibition [5] 130% [at 19 µM] | viability change, negative = cytotoxic [6] 3.2% [at 19 µM]

CC[N+]1(CC)CCC(=C(c2ccccc2)c2ccccc2)C1C (centres undefined)
inactive: Potency [1] | Potency [2] | Potency [3] | Potency [4] | Potency [10] | Potency [11] | Potency [13] | Potency [15] | Potency [6]

COC(=O)C1=C(C)NC(COC(N)=O)=C(C(=O)OC(C)C)C1c1cccc(Cl)c1Cl (centres undefined)
active: Potency [2] 21.3 µM
inactive: Potency [1] | Potency [3] | Potency [8] | Potency [9] | Potency [10] | Potency [11] | Potency [15]

CCN(CC)c1ccc(C(=C2C=CC(=[N+](CC)CC)C=C2)c2cc(S(=O)(=O)O)ccc2S(=O)(=O)[O-])cc1
active: Potency [4] 13.3 µM | Potency [15] 15 µM | Potency [5] 11.9 µM | Potency [6] 29.8 µM
inactive: Potency [7] | Potency [1] | Potency [2] | Potency [3] | Potency [10] | Potency [11]

O=S(c1cc(Cl)cc(Cl)c1O)c1cc(Cl)cc(Cl)c1O
inactive: Potency [7] | Potency [1] | Potency [2] | Potency [3] | Potency [4] | Potency [9] | Potency [13] | Potency [15] | Potency [5] | Potency [12] | Potency [6]

CCc1c(C(=O)NN2CCCCC2)nn(-c2ccc(Cl)cc2Cl)c1-c1ccc(Br)cc1
inactive: Potency [7] | Potency [1] | Potency [2] | Potency [3] | Potency [9] | Potency [10] | Potency [13] | Potency [15]
active: Potency [8] 54.5 µM

C#Cc1cccc(Nc2ncnc3cc(OCCOC)c(OCCOC)cc23)c1
active: Potency [6] 8.41 µM
inactive: Potency [7] | Potency [1] | Potency [2] | Potency [3] | Potency [4] | Potency [9] | Potency [13] | Potency [15] | Potency [5]
